# High-throughput results from PubChem.
# This is a sample that favours compounds with a hit; in the whole collection about 7.8% have one here.
# HCMV inh: inhibitors of human cytomegalovirus | HFF cells, HCMV-luciferase reporter, 72 h; hits give low values | activity change, negative = inhibition, % at 57.5 µM | 410,000 tested, 4.5% active; in the data active = activity change below about -60%; inconclusive = no clear call, values can overlap the other calls; inactive = above about -39%
#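 After 16 h attachment at 37C, HFF cells received test compound and HCMV-luciferase (1 PFU/cell); reporter luminescence read 72 h later, data normalized against buffer-only and known inhibitor Salinomycin.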
# MARV entry inh: blocks Marburg virus binding to or entry into cells. AID 540276. Potency, µM (highest dose often 37.8 µM), inactives show top-dose activity change, negative = inhibition, usual class: inhibitors. Marburg virus pseudotyped entry inhibition, cell reporter. 300,000 tested, 1.8% active; calls by dose curve; tested in HEK293 cells; also: potency is read from the fitted curve at half-maximal effect
# VACV Venus inh: vaccinia inhibition (Venus reporter); Vaccinia virus Venus reporter expression, fluorescence; Potency, µM (series often up to 36.5 µM), without a hit: at the highest dose activity change, negative = inhibition, hits mostly inhibitors; 330,000 tested, 0.46% active; AID 720580; calls by dose curve; tested in A549 cells; also: potency is read from the fitted curve at half-maximal effect; nearly all actives have a fitted effect of over 30% in size
# LASV entry inh: blocks Lassa virus binding to or entry into cells. Potency, µM (doses to about 37.9 µM), inactives show at the top dose activity change, negative = inhibition, usual class: inhibitors. Lassa virus pseudotype entry inhibition, cell reporter. 300,000 tested, 1.2% active; calls by dose curve; tested in HEK293 cells; also: potency is read from the fitted curve at half-maximal effect; nearly all actives have a fitted effect of over 50% in size
# Vaccinia mCherry: inhibitors of vaccinia virus infection (mCherry reporter signal); Potency, µM (series often up to 36.5 µM), without a hit: at the top dose activity change, negative = inhibition, actives largely listed as inhibitors; 310,000 tested, 0.63% active; AID 720579; Vaccinia virus mCherry reporter infection, fluorescence; calls by dose curve; tested in A549 cells; also: potency is read from the fitted curve at half-maximal effect; nearly all actives have a fitted effect of over 35% in size
# HCV inhibitor: HCV inhibition. Huh7.5.1 HCVcc-Cre infection, luciferase reporter, 44 h. 340,000 tested, 3.4% active. AID 651820. Potency, µM (highest dose often 41.8 µM), inactives show at the top dose activity change, negative = inhibition, most hits filed as inhibitors; active = well fitted inhibition curve with a large enough effect; inconclusive = small, poorly fitted or top-dose-only effect, or another doubt; inactive = no such curve, though single readings can be large or run the other way; also: potency is read from the fitted curve at half-maximal effect
#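 Cells (1,000/well) were plated 4 h before compound, then infected with HCVcc-Cre virus (~0.5 moi). After 44 h further culture, infection was read as luciferase luminescence following a 15 min substrate incubation at room temperature.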
# Numbers without * were called inactive; i = inactive; ? = inconclusive; · = not tested or not shown; [ ] = remark or other dose. % is scaled to controls: 0 for no effect and ±100 for the full control effect.
SMILES,HCMV inh,MARV entry inh,VACV Venus inh,LASV entry inh,Vaccinia mCherry,HCV inhibitor
O=C(CNC(=O)c1ccc2c(c1)OCO2)N/N=C/c1cc(Br)ccc1O,9,11µM*,?,?,1.6µM*,?
CC(=O)OC1(c2ccccc2)CCN(C)C2CCCCC21 (stereo not drawn),-21,-8%,-13%,-14%,-13%,?
CCCCNC1C(CC)C(CCC)C(C#N)(C#N)C1(C#N)C#N (stereo not drawn),·,?,-26%,?,·,13µM*
CCN1CCCC1CNC(=O)C1=C(OC)CC(N(C)C)=C(NC(C)=O)C1 (stereo not drawn),·,-21%,·,·,·,·
O=C(ONC1=NCCCCC1)c1ccc(Cl)cc1,31,?,-5%,?,·,2.5µM*
Cn1c(=O)c2c(ncn2CC(=O)Nc2cccc(Cl)c2Cl)n(C)c1=O,-10,·,-11%,15%[46.1 µM],-8%,·
CC(=O)Nc1cccc(C(=O)/C=C/c2ccc(N(C)C)cc2)c1,30,4%,31%,-10%,?,7%
Cc1cc(C)c2oc(C(=O)Nc3nnc(C(C)C)s3)cc(=O)c2c1,-66*,8%,·,1%,·,-6%
c1cncc(-c2nc(NCC3COc4ccccc4O3)c3ccccc3n2)c1 (stereo not drawn),-17,?,11µM*,-30%,?,11µM*
CCCc1nn2c(=O)cc(COC(=O)c3ccc4c(c3)OCO4)nc2s1,11,·,-8%,-6%[46.1 µM],-10%,·
O=C(c1ccco1)N1CCN(C(=O)c2cccn3c(=O)c4c5c(sc4nc23)CCCC5)CC1,-35,·,·,·,·,-7%
Cn1cc(CN2CCCC(CNC(=O)c3ccc4c(c3)OCO4)C2)c2ccccc21 (stereo not drawn),52,7.9µM*,-19%,18%[46.1 µM],-3%,-11%
COCC(=O)Nc1nc(-c2ccc(-c3ccccc3)cc2)cs1,5,4%,?,?,-31%,?
O=C(/C=C/Nc1ccc(F)cc1)c1cccs1,17,11µM*,-9%,?,i,4%
C=C(C)CN(CC)c1nc(N)c2c(N)nc3c(c2c1C#N)CC(=O)N3C12CC3CC(CC(C3)C1)C2,-69*,2.5µM*,-24%,?,?,4µM*
Cc1cc(C)n2nc(C(=O)N/N=C/c3c4ccccc4cc4ccccc34)nc2n1,-76*,?,-8%,?,-26%,-23%
COc1ccc(CCNC(=O)CCCN2C(=O)c3ccccc3C2=O)cc1,-81*,-5%[46.1 µM],3%,-29%,-2%,-2%
COc1cc2nc(N3CCOCC3)nc(NC(C)C)c2cc1OC,·,·,-21%,·,-23%,·
Cc1ccc(N=Nc2c(N)[nH]n3c(=O)cc(-c4ccccc4)nc23)cc1,-81*,?,0%,1%,6%,13µM*
COc1ccc(S(=O)(=O)n2nc(-c3ccc(Cl)cc3)cc2N)cc1OC,?,·,-16%,·,-24%,?
Cc1ccsc1-c1nc(CSCC(=O)N2CCN(c3ccccc3)CC2)c(C)o1,6,0%,-19%,·,?,?
COc1ccc2c(c1)c(C(C)=O)c(C)n2CCc1ccccc1,-91*,·,·,·,·,?
O=C(CSc1n[nH]c(-c2ccccc2Cl)n1)N1CCN(c2ccccc2F)CC1,4,·,-11%,-1%[46.1 µM],-12%,·
N#Cc1ccccc1Cn1c(=O)n(CCCC(=O)NCc2ccc3c(c2)OCO3)c(=O)c2sccc21,?,8%[46.1 µM],-10%,-8%[46.1 µM],-13%,·
CS(=O)(=O)Cc1cc(Sc2ccccc2)nc(-c2ccncc2)n1,2,?,3%,-14%,1%,3.2µM*
SMILES,HCMV inh,MARV entry inh,VACV Venus inh,LASV entry inh,Vaccinia mCherry,HCV inhibitor
COc1cccc(CNC(=O)c2ccc3nc(-c4ccccc4)c(-c4ccccc4)nc3c2)c1OC,5,·,-17%,?,-22%,·
COc1ccc(Cl)cc1NC(=O)CSc1nnc(C)n2c1cc1sccc12,-20,·,-29%,-3%[46.1 µM],?,·
Cc1cc(C)c2cc(CN(CC3CCCO3)C(=S)NCc3ccco3)c(=O)[nH]c2c1 (stereo not drawn),?,-10%[46.1 µM],-30%,-17%,?,?
CN(C)c1ccc(C(I)C(I)c2ccnc3ccccc23)cc1 (stereo not drawn),·,·,14%,·,-16%,·
Cc1sc2nc(SCc3ccccc3)n(Cc3ccco3)c(=O)c2c1C,-36,?,-12%,?,i,-10%
CC(C)C(=O)Nc1cccc(COc2ccc(CN(Cc3ccccc3)C(=O)OC(C)(C)C)cc2)c1,-34,·,-26%,·,-6%,0.5µM*
C=CCN(c1ccccc1)S(=O)(=O)c1cccc(C(=O)NC2CCN(Cc3ccccc3)CC2)c1,-65*,?,?,?,?,14µM*
CCOc1ccc2nc(NC(=O)CSc3cn[nH]n3)sc2c1,90,?,-18%,?,-18%,?
CN(C)c1ccc(CNC(=O)CN2CCSc3ccc(S(=O)(=O)N(C)C)cc32)cc1,3,·,11%,-28%[46.1 µM],4%,·
Cc1ccc(Sc2ccc(N3CCCC(C(=O)Nc4ccc(Cl)cc4)C3)nn2)cc1 (stereo not drawn),-23,-23%[46.1 µM],?,?,?,·
Cc1ccccc1-c1noc(-c2ccc(O)cc2)n1,-17,?,-19%,?,i,14µM*
O=C(CCN1C(=O)/C(=C/c2ccccc2F)SC1=S)NCCc1ccc(O)cc1,-93*,·,·,·,·,?
O=C(/C=C/c1ccc(Cl)cc1Cl)c1nc2ccccc2[nH]1,-9,-38%,-10%,-18%,-9%,18%
COC(=O)c1ccc(CN2C(=O)[C@@]3(CC(C)=CC[C@@H](C)O3)c3ccccc32)cc1,·,-29%[14.2 µM],·,·,·,·
COc1ccc(-c2nc(C(=O)Nc3cccc(C(C)=O)c3)nn2-c2ccccc2Cl)cc1,-3,?,1%,-8%[46.1 µM],-10%,·
CCOc1cc(CNCCO)cc(Br)c1OCc1ccc(Cl)cc1Cl,2,?,13µM*,-24%,·,?
CCOc1ccc(C2c3c(oc4ccc(C)cc4c3=O)C(=O)N2Cc2ccc3c(c2)OCO3)cc1OC (stereo not drawn),-2,15%[46.1 µM],5%,-8%[46.1 µM],-7%,·
O=C(Nc1nc(-c2ccc3c(c2)OCCO3)cs1)c1ccco1,0,·,·,·,·,·
Nc1nonc1-n1nnc(C(=O)N/N=C/c2c(F)cccc2Cl)c1-c1ccc2c(c1)OCO2,0,·,·,·,·,22%
CN(c1cccc(NC(=O)CN(c2cccc(Cl)c2)S(=O)(=O)c2ccc(Cl)cc2)c1)S(C)(=O)=O,-40,?,?,-19%,-7%,22µM*
COc1ccc2sc(-c3ccc(N(C)C)cc3)c(C#Cc3cncn3C)c2c1,117,·,?,·,?,2.5µM*
Cc1ccccc1NS(=O)(=O)c1cc(C(=O)Nc2cccnc2)ccc1C,-35,?,-14%,-21%,-26%,32µM*
